Assay outcomes from PubChem BioAssay.
mTORC1 inh = reduces mTORC1 signaling in Tsc2 and p53 null MEF cells; Tsc2-/- p53-/- MEF, phospho-rpS6 immunofluorescence/PI, 24 h; Potency, µM (highest dose often 38.3 µM), most hits filed as inhibitors; 44,000 compounds, 0.78% hits; AID 493208; also: nearly all actives have a fitted effect of over 50% in size
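Immunofluorescence of rpS6 phosphorylation in Tsc2-/-, p53-/- MEFs after 24 h compound exposure, normalized to propidium iodide signal. Activity is expressed as % positive cells, thresholded with 7.5 nM rapamycin.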
HTT-AS promoter = activators of huntingtin-antisense promoter activity; HEK293 HTT-AS promoter firefly luciferase reporter, 24 h; response scale: percent change from vehicle, -100% = no light; Potency, µM (doses to about 57.5 µM), actives largely listed as activators; 48,000 compounds, 0.24% hits; also: nearly all actives have a fitted effect of over 55% in size
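Firefly luciferase signal from promoter-reporter HEK293 cells was scaled between vehicle (0%) and zero RLU (-100%). Compounds were tested at final concentrations of up to 57.5 uM over 24 h at 37 degrees C. PTC124 at 50 uM final served as control inhibitor.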
HTT promoter inh = inhibitors of huntingtin promoter activity; HEK293 HTT promoter firefly luciferase reporter, 24 h; Potency, µM (top dose mostly 57.5 µM), usual class: inhibitors; 48,000 compounds, 0.93% hits; also: nearly all actives have a fitted effect of over 50% in size
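Firefly luciferase signal from promoter-reporter HEK293 cells was scaled between vehicle (0%) and zero RLU (-100%). Compounds were tested at final concentrations of up to 57.5 uM over 24 h at 37 degrees C. PTC124 at 50 uM final served as control inhibitor.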
S16 F2sN tox = S16 Schwann cell cytotoxicity. 43,000 compounds, 0.48% hits. Potency, µM (top dose mostly 57.5 µM), actives largely listed as cytotoxic. AID 1508642. S16 Pmp22-F2sN Schwann cells viability, CellTiter-Glo, 24 h; also: nearly all actives have a fitted effect of over 65% in size
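Rat S16 Schwann reporter line, 24 h treatment with library compounds delivered at 23 nL per well. Cell viability by CellTiter-Glo luminescence.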
PMP22 txn prim = modulates PMP22 transcription in S16 Schwann cells. Potency, µM (highest dose often 57.5 µM), hits mostly inhibitors. AID 1508649. S16 Pmp22-F2sN Schwann cells (luciferase reporters placed in the Pmp22 gene), FLuc/NLuc coincidence luminescence, 24 h. 43,000 compounds, 2% hits; active = clear falling dose curves in both reporters; inconclusive = both reporters move, but less clearly or upward; inactive = either reporter flat; the % is the NLuc reporter signal
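Transcriptional readout in edited S16(c9) cells: two luciferases reported from the Pmp22 locus, measured in turn after 24 h compound incubation.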
SKOV3 invasion = ovarian cancer metastasis inhibition, 3D TME model | 46,000 compounds, 0.1% hits | SKOV3ip1-GFP adhesion/invasion on 3D omental model, fluorescence | AID 1963576 | Potency, µM (highest dose often 45.8 µM), hits mostly inhibitors; also: nearly all actives have a fitted effect of over 65% in size
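A 3D layer of primary human omental fibroblasts, mesothelial cells, fibronectin and collagen I, grown 48 hr, received SKOV3ip1-GFP cells in serum-free medium plus compounds at 0.36-46 umol/L. After 2 hr RT and 16 hr 37 C, fixed adherent GFP cells were counted; normalized to DMSO and tomatine.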
NLuc saturating = inhibits NanoLuc at saturating substrate, PMP22 counter-screen; 690 compounds, 4% hits; shares compounds with PMP22 txn prim; AID 1508638; Potency, µM (doses to about 57.5 µM), actives largely listed as inhibitors; Secreted NLuc enzyme (filtered S16 cell medium), Nano-Glo luminescence
NLuc Km counter = NanoLuc inhibition at Km substrate, PMP22 artifact check | AID 1508639 | 690 compounds, 5% hits | secreted NLuc enzyme, coelenterazine luminescence, Km conditions | shares compounds with PMP22 txn prim | Potency, µM (highest dose often 57.5 µM), hits mostly inhibitors
FLuc ctr PMP22 = firefly luciferase enzyme inhibition artifact for PMP22 screen; shares compounds with PMP22 txn prim; AID 1508640; purified P. pyralis FLuc, luminescence, 10 min; Potency, µM (series often up to 57.5 µM), hits mostly inhibitors; 690 tested, under 10 active
Target sequence (P08659 whole entry, looked up): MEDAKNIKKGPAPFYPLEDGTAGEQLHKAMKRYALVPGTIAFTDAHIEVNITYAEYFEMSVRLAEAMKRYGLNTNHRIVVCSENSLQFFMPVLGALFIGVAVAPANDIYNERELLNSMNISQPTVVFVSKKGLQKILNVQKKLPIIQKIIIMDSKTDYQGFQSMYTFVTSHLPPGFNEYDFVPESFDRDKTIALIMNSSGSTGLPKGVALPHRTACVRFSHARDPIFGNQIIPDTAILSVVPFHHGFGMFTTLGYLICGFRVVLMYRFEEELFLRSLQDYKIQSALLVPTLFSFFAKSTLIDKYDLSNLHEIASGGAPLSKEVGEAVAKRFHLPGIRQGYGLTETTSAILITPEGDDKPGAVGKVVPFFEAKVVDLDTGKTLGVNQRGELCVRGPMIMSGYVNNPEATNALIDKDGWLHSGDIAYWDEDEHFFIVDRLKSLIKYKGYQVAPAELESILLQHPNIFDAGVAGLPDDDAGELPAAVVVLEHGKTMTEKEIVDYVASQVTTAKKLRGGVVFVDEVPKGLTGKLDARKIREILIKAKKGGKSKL
S16 viab conf = S16 Schwann cell cytotoxicity, confirmatory; S16 Schwann cells viability, CellTiter-Glo ATP luminescence, 24 h; shares compounds with PMP22 txn prim; AID 1508641; 690 compounds, 7% hits; Potency, µM (doses to about 57.5 µM), usual class: cytotoxic
PMP22 txn conf = confirmation of modulators of PMP22 gene transcription in S16 cells; S16 Schwann cells Pmp22-F2sN, dual luciferase, 24 h; 690 compounds, 22% hits; Potency, µM (highest dose often 57.5 µM), hits mostly inhibitors; AID 1508646; shares compounds with PMP22 txn prim; active = clear falling dose curves in both reporters; inconclusive = both reporters move, but less clearly or upward; inactive = either reporter flat; the % is the FLuc reporter signal
PMP22 HiBiT cnf = confirmation of modulators of rat PMP22 protein expression; Potency, µM (highest dose often 27.9 µM), actives largely listed as inhibitors; 95 tested, under 10 active; shares compounds with PMP22 txn prim; S16 Schwann cells Pmp22-HiBiT, luminescence, 48 h; AID 1508647
Of the large screens only hits and unclear results are named; the others gave an inactive call (follow-up assays come after a bar, where shown). Sampled rows, rich in hits. Any-hit rate of the full collection: about 3.6%. Unless noted, calls follow the shape of the dose curve; as a rule, active = well fitted curve in the direction sought with a large enough effect; inconclusive = small, poorly fitted or top-dose-only effect, or another doubt; inactive = no such curve, though single readings can be large; an effect the other way counts as inactive or inconclusive.

C#Cc1cccc(Nc2ncnc3cc(OCCOC)c(OCCO)cc23)c1	HTT promoter inh inconclusive (no result: mTORC1 inh, S16 F2sN tox, PMP22 txn prim)
CC(C)NC(=O)c1ccc(-n2c(-c3ccccc3)cc3c2CCCC3)cc1	mTORC1 inh inconclusive, S16 F2sN tox inconclusive, PMP22 txn prim 14µM | NLuc saturating inactive | NLuc Km counter inactive | FLuc ctr PMP22 inactive | S16 viab conf inconclusive | PMP22 txn conf inactive
O=C(CCS(=O)(=O)c1nc(-c2ccc3c(c2)OCO3)cc(C(F)(F)F)n1)Nc1ccc(F)c(Cl)c1	HTT promoter inh inconclusive, S16 F2sN tox inconclusive, PMP22 txn prim 13µM, SKOV3 invasion inconclusive | NLuc saturating inactive | NLuc Km counter inconclusive | FLuc ctr PMP22 inactive | S16 viab conf inactive | PMP22 txn conf inconclusive
COCCCNC(=O)c1ccc(-n2c(-c3ccccc3)cc3c2CCC(C)C3)cc1 (centres undefined)	HTT promoter inh inconclusive, PMP22 txn prim 18µM | NLuc saturating inactive | NLuc Km counter inactive | FLuc ctr PMP22 inactive | S16 viab conf inconclusive | PMP22 txn conf 2.7µM | PMP22 HiBiT cnf inactive
CCCNC(=O)c1ccc(-n2c(-c3ccccc3)cc3c2CCCCC3)cc1	PMP22 txn prim inconclusive, SKOV3 invasion inconclusive
C[C@]12C=CC(=O)N[C@@H]1CC[C@H]1[C@H]3CC[C@@H](C(=O)Nc4cc(C(F)(F)F)ccc4C(F)(F)F)[C@@]3(C)CC[C@@H]12	none (no result: mTORC1 inh, S16 F2sN tox, PMP22 txn prim)
CCC(C)NC(=O)c1ccc(-n2c(-c3ccccc3)cc3c2CCCC3)cc1 (centres undefined)	PMP22 txn prim inconclusive
Cc1cnc(Nc2ccc(OCCN3CCCC3)cc2)nc1Nc1cccc(S(=O)(=O)NC(C)(C)C)c1	none (no result: mTORC1 inh, S16 F2sN tox, PMP22 txn prim)
COc1ccc(-c2cc(C(F)(F)F)nc(S(C)(=O)=O)n2)cc1	mTORC1 inh 15µM, HTT promoter inh inconclusive, S16 F2sN tox inconclusive, PMP22 txn prim 20µM, SKOV3 invasion inconclusive | NLuc saturating inactive | NLuc Km counter 14µM | FLuc ctr PMP22 inactive | S16 viab conf inconclusive | PMP22 txn conf 16µM | PMP22 HiBiT cnf inactive
COc1cc(OC)c(C=CS(=O)(=O)Cc2ccc(OC)c(NCC(=O)O)c2)c(OC)c1	HTT promoter inh inconclusive (no result: mTORC1 inh, S16 F2sN tox, PMP22 txn prim)
CC(C)OCCCNC(=O)c1ccc(-n2c(-c3ccccc3)cc3c2CCCC3)cc1	PMP22 txn prim 13µM | NLuc saturating inactive | NLuc Km counter inactive | FLuc ctr PMP22 inactive | S16 viab conf inactive | PMP22 txn conf inconclusive
CCOc1ccc(-n2nc3ccc(NC(=O)Cc4ccccc4)cc3n2)cc1	HTT promoter inh inconclusive, S16 F2sN tox inconclusive, PMP22 txn prim 5µM, SKOV3 invasion inconclusive | NLuc saturating inactive | NLuc Km counter inactive | FLuc ctr PMP22 inconclusive | S16 viab conf inactive | PMP22 txn conf inactive
